The list is not random: actives were taken first. Their share in the collection is about 10%.
BAZ2B block: BAZ2B (human) inhibition; Q9UIF8; AlphaScreen BAZ2B-H3K14Ac peptide displacement; Potency, µM (highest dose often 114 µM), for inactives: at the highest dose activity change, negative = inhibition, hits mostly inhibitors; hit rate 4.4% among 360,000; AID 504333; also: potency is read from the fitted curve at half-maximal effect; % is scaled to controls: 0 for no effect and ±100 for the full control effect; nearly all actives have a fitted effect of over 60% in size
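In this displacement format the biotinylated H3(5-23) peptide acetylated at Lys14 serves as ligand at 50 nM, with BAZ2B at 50 nM in PBS pH 7.4 containing 0.01% Tween-20. Donor and acceptor beads are 10 ug/mL final.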
HP1b chromo inh: inhibitors of HP1-beta chromodomain binding to methylated histone tails; AlphaScreen HP1-beta / biotin-H3K9me3 peptide binding; Potency, µM (highest dose often 114 µM), for inactives: at the highest dose activity change, negative = inhibition, usual class: inhibitors; hit rate 0.56% among 390,000; also: potency is read from the fitted curve at half-maximal effect; nearly all actives have a fitted effect of over 70% in size
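AlphaScreen: HP1-beta (50 nM) preformed 30 min with biotin-H3(1-18)K9me3 peptide (50 nM) in PBS pH 7.4, 0.01% Tween-20. Compound added for 30 min at RT, then streptavidin donor/nickel chelate acceptor beads (10 ug/mL) for 30 min.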
JMJD2A Tudor: blocks the human JMJD2A Tudor domain | O75164 | AlphaScreen JMJD2A-Tudor / H3K4me3 peptide binding | Potency, µM (highest dose often 114 µM), without a hit: top-dose activity change, negative = inhibition, actives largely listed as inhibitors | hit rate 4.4% among 390,000 | AID 504339; also: potency is read from the fitted curve at half-maximal effect; % is scaled to controls: 0 for no effect and ±100 for the full control effect; nearly all actives have a fitted effect of over 50% in size
CtBP-E1A blk: CtBP/E1A binding inhibition; activity change, % (concentration not given with the values); hit rate 0.49% among 340,000; AlphaScreen GST-E1A/His-CtBP binding, 1536-well; active compounds read low; in the data active = activity change below about -65%; inconclusive = mostly about -30% to -63%; also: % is scaled to controls: 0 for no effect and ±100 for the full control effect
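In 5 uL wells, 23 nL compound meets equimolar GST-E1A and His-CtBP (5X stock 125 nM each) for 2 h, 37 °C. Beads (5X, 50 ug/mL) then 1 h, 37 °C, dark.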
G9a block: inhibitors of human histone lysine methyltransferase G9a; G9a H3K9 monomethylation, AlphaScreen, 2 h; Potency, µM (titrated, usually from 102 µM), inactives show at the top dose activity, negative = inhibition, actives largely listed as inhibitors; hit rate 8.8% among 350,000; also: potency is read from the fitted curve at half-maximal effect; % is scaled to controls: 0 for no effect and ±100 for the full control effect; nearly all actives have a fitted effect of over 75% in size
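G9a (20 nM) preincubated 15 min RT with compounds, then 500 nM biotinylated H3K9 peptide and 20 uM SAM added; 2 h RT reaction. Monomethyl-H3K9 product detected by AlphaScreen with anti-H3K9me1 antibody, streptavidin donor and anti-rabbit IgG acceptor beads.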
Six1-Eya2 blk: Six1/Eya2 interaction inhibition; hit rate 0.56% among 360,000; AlphaScreen GST-Six1/His-Eya2 binding, biochemical; active compounds read low; activity change, % (no concentration beside the values); AID 651725; Q15475+O00167; in the data active = activity change below about -65%; inconclusive = mostly about -30% to -63%; also: % is scaled to controls: 0 for no effect and ±100 for the full control effect
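AlphaScreen with GST-Six1 and His-Eya2 (5X mix: 250 nM and 500 nM), glutathione donor and nickel acceptor beads; buffer 50 mM Tris pH 8.0, 300 mM NaCl, 1 mM TCEP; 1 h at 37 C in the dark.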
Starred values were filed as active, the others as inactive; ? = inconclusive; nt = no result shown; [ ] = dose if it differs, or a comment. Unless noted, calls follow the shape of the dose curve; as a rule, active = well fitted inhibition curve with a large enough effect; inconclusive = small, poorly fitted or top-dose-only effect; inactive = no such curve, though single readings can be large or run the other way.

SMILES	BAZ2B block	HP1b chromo inh	JMJD2A Tudor	CtBP-E1A blk	G9a block	Six1-Eya2 blk
COc1cc(/C=C2\SC(=S)N(NC(=O)c3ccccc3O)C2=O)ccc1O	28.2µM*	?	20µM*	?	-28.8%[2.33 µM]	?
COC(=O)/C=C1/S/C(=N/N=C/c2ccc(N(C)C)cc2)NC1=O	-3.8%	nt	nt	nt	-3.5%	nt
Cc1cc2c(s1)c1cnn(Cc3ccc(C(C)C)cc3)c(=O)c1n2C	nt	nt	-3.4%	nt	nt	nt
O=C(Nc1ccc2nc(-c3ccccc3)[nH]c2c1)c1cccs1	-5.8%	11.6%	-20.3%	8.8	?	-27.2
Cc1cccc(C(=O)Nc2cc3c(cc2N2CCCCC2)n(C)c(=O)c(=O)n3C)c1	-0.3%	30.5%	1.7%	nt	3.7%[59 µM]	nt
Cc1ccccc1-c1csc(C(O)c2ccccc2)n1 (stereo not given)	nt	nt	nt	-18.2	nt	14.1
C=CCn1c(SCC(=O)Nc2ccccc2OC)nnc1-c1ccccn1	?	4.2%	?	-22.1	18.2%[59 µM]	-8.2
CC(C)C(=O)Nc1ccc(NC(=O)c2ccccn2)cn1	-5.4%	14.1%	?	-1.9	25.1µM*	-0.8
Cc1oc(-c2cccs2)nc1CN1CCN(C(C)C)C(CCO)C1 (stereo not given)	-0.8%	30.8%	-19.1%	10.2	-0.6%	2.1
O=C(O)CSc1cc(C(=O)c2cc(F)ccc2O)cn2c(=O)c3c(-c4ccccc4)csc3nc12	56.2µM*	-0.1%[57 µM]	56.2µM*	nt	50.1µM*	-22.6
COc1ccc(CNc2ccc(S(N)(=O)=O)cc2)cc1	-2.6%	7.1%	-5.2%	19.9	25.4%	12.8
N#Cc1cccc(NC(=O)C2CCN(c3cnccn3)CC2)c1	5.3%	34.6%	-14.6%	nt	-5.2%[59 µM]	nt
CC1Cn2cc(C(=O)Nc3ccccc3C(F)(F)F)c(=O)c3c(Cl)ccc(c32)O1 (stereo not given)	5.5%	15.5%	-19.2%	nt	9.8%[12.7 µM]	nt
CC(Nc1ccc(S(=O)(=O)N2CCN(C)CC2)cc1[N+](=O)[O-])c1ccccc1 (stereo not given)	?	-27.6%	?	-16.9	39.8µM*	-25.6
C/C(CC(=O)Nc1ccc2c(c1)OCCO2)=N\NC(=O)C(=O)Nc1ccccc1C	-6.1%	28.1%	-10.2%	nt	?	-7.2
O=C(CN1CCN(c2ccc(F)cc2)CC1)c1cccs1	-23.9%	13.5%	-28.0%	nt	15.8µM*	-12.8
COc1cc(C(=O)O)ccc1OCc1ccncc1	-19.5%	31.3%	1.0%	nt	44.7µM*	-0.8
O=C(CC1C(=O)NCCN1Cc1ccc(F)cc1)NCCN1CCCc2ccccc21 (stereo not given)	79.4µM*	-9.5%	?	nt	nt	-6.4
COc1ccc(N=C2NC(=O)S/C2=C\c2ccc(N(C)C)cc2)cc1	-34.7%	-17.9%	-30.1%	-2.7	-41.8%[59 µM]	-13.7
O=[N+]([O-])c1cc(C(F)(F)F)ccc1NCCNC(=S)Nc1ccc(Cl)cc1	20µM*	-24.2%	?	10.8	28.2µM*	?
Cc1c(C)n(Cc2ccc(F)cc2)c2ccc(C(=O)N3CCN(c4ccccn4)CC3)cc12	?	-20.6%[57 µM]	?	nt	31.6µM*	-26.5
COc1ccc(NC(=O)CSc2nnc(Cc3cccn3C)n2-c2ccc(F)cc2)cc1OC	50.1µM*	5.5%	-34.5%	-7.3	?	-10.8
O=C(CSC1=NS(=O)(=O)c2cc(F)ccc2N1)Nc1ccccc1	2.6%	16.6%	?	7.4	-21.6%	11.4
COc1ccc(C(=O)Nc2ccc(S(=O)(=O)N3CCN(C)CC3)cc2)cc1[N+](=O)[O-]	-24.8%	19.1%	-6.6%	-23.8	0.7%[59 µM]	-29.4
COc1cccc(CNC(=O)C23CN(Cc4ccccc4)CC2C(c2ccc([N+](=O)[O-])cc2)=NO3)c1 (stereo not given)	-37.3%	13.9%	?	-26.7	70.8µM*	-24.3
SMILES	BAZ2B block	HP1b chromo inh	JMJD2A Tudor	CtBP-E1A blk	G9a block	Six1-Eya2 blk
CC(/C=C1\SC(=S)N(NC(=O)c2cccc(O)c2)C1=O)=C\c1ccccc1	11.2µM*	?	22.4µM*	-20.9	8.91µM*	?
CCC(=O)N1c2ccccc2CC1C(=O)NCc1cccc(OC)c1OC (stereo not given)	-11.7%	22.8%	-6.3%	nt	-3.3%[12.7 µM]	nt
CCC1NC(=O)c2cccnc2-n2c1nc1cc(OC)c(OC)cc1c2=O (stereo not given)	nt	nt	nt	-11.0	nt	0.5
O=C(Nc1ccc(F)c(Cl)c1)c1cc(-c2ccco2)on1	2.5%	17.9%	-3.9%	-3.4	-21.8%	2.6
CCOC(=O)c1c(C)[nH]c(CCC(=O)NCc2ccc(N(C)C)cc2)c1C	-36.5%	-3.0%[57 µM]	?	nt	-3.3%[59 µM]	nt
Cc1nonc1CN(C)C(=O)CC1C(=O)NCCN1Cc1c(F)cccc1Cl (stereo not given)	1.1%	37.9%	-16.7%	-20.1	6.8%	2.1
COc1ccccc1-c1nn2c(-c3cc(C)[nH]n3)nnc2s1	nt	22.0%[57 µM]	-11.5%[57.1 µM]	nt	nt	nt
CC(=O)Nc1ccc2nc(-c3ccco3)[nH]c2c1	-18.3%	8.6%	4.5%	-21.6	?	-8.3
Cc1cccc(-c2cccc3nccn23)c1	nt	nt	nt	4.2	nt	7.2
COCCn1c(SCc2nc3ccccc3c(=O)[nH]2)nc2ccccc2c1=O	0.8%	20.3%	-15.1%	4.9	5.4%	4.4
Cn1c(=O)n(C)c2cc([N+](=O)[O-])c(N3CCN(S(=O)(=O)c4ccc(C(C)(C)C)cc4)CC3)cc21	-33.5%	-13.6%	-31.9%	10.3	?	8.1
CCCCN1C(=O)NC2NC(=O)NC21 (stereo not given)	20µM*	-50.8%	?	-0.1	25.1µM*	6.0
O=C(NN1C(=O)/C(=C/c2ccc(O)c([N+](=O)[O-])c2)SC1=S)c1ccccc1Cl	35.5µM*	?	?	?	14.1µM*	?
Nc1nsc2ccccc12	11.3%	7.4%	-1.1%	-9.2	39.8µM*	-1.5
Cc1cccc(OCC(=O)Nc2c(C(=O)N3CCN(c4ccccc4)CC3)oc3ccccc23)c1	-17.5%	32.5%	-15.9%	nt	?	nt
O=C1NC(=Nc2ccccc2)/C(=C/c2ccco2)S1	50.1µM*	21.9%	-29.4%	-2.7	11.2µM*	-6.6
Oc1c(C(c2ccccn2)N2CCCCC2)cc(Cl)c2cccnc12 (stereo not given)	7.94µM*	?	22.4µM*	-93.2*	7.08µM*	-92.3*
O=c1c(C=Nc2cccc(C(F)(F)F)c2)c[nH]n1-c1cccc(Cl)n1	?	-4.7%	39.8µM*	10.0	50.1µM*	0.4
CN(C)C(N)=NCCC[C@H](N)C(=O)O	nt	1.7%	89.1µM*	-23.6	45.4%[12.7 µM]	1.0
CCOC(=O)N/N=C/c1c(F)c(F)c(F)c(F)c1F	-14.5%	4.0%	-12.0%	8.1	?	14.5
COCc1c(C(=O)N(C)Cc2ccccc2N2CCCC2)oc2ccccc12	?	-30.5%	44.7µM*	-29.2	50.1µM*	-20.7
CCCSc1cc(N2CCN(C)CC2)nc(-c2ccc(OC)cc2)n1	50.1µM*	-25.4%	?	-20.2	50.1µM*	-5.5

Screening results (PubChem)
